Screening data deposited in PubChem by several laboratories.
Only some compounds are listed: those with a hit (about 4.3% of all), similar ones and a draw of the others.
SMARCA2 activ: activators of SMARCA2 function; 370,000 tested, 1% active; activation, % at 9.1 µM; MG213 cells, MMTV-luciferase reporter, dexamethasone, overnight; in the data active = activation above about 7.8%;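 also: 0% = vehicle wells and 100% = reference activator wells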
AF4-AF9 inh: MLL-AF4/AF9 protein interaction inhibition; inhibition, % at 10 µM; 350,000 tested, 0.47% active; P42568; AlphaScreen, biotin-AF4 peptide binding to FLAG-AF9;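 active = every replicate reaching a set inhibition limit, whatever the replicate mean, cut at about 25% in these data; inconclusive = mean inhibition reaches that limit but some replicates miss it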;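 also: 0% = plate neutral control median and 100% = total signal loss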
Target sequence (P42568 whole entry, looked up): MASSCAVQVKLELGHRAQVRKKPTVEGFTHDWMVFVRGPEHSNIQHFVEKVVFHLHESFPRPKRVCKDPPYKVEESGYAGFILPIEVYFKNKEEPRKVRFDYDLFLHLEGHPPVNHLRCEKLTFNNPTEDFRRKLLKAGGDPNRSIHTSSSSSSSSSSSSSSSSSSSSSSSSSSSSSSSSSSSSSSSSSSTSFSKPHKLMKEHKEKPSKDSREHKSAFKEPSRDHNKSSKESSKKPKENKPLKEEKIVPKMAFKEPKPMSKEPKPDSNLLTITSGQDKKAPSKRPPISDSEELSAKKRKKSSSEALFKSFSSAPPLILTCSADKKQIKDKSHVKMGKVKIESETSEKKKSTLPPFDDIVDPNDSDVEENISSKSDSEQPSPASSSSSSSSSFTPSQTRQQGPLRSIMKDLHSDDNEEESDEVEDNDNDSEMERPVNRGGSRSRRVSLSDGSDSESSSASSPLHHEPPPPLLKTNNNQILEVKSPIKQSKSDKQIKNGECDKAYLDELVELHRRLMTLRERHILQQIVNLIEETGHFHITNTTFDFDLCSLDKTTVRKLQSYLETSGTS
Wnt act: Wnt/beta-catenin pathway activation | Wnt/beta-catenin reporter cell assay, activator, plate reader | activation, % at 9.35 µM | 300,000 tested, 1.2% active | AID 743398; in the data active = activation above about 30%, passing the limit was not always enough; inconclusive = no clear call, values can overlap the other calls;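 also: 0% = neutral control wells and 100% = positive control wells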
MITF TRPM1 HTS: increases MITF-driven TRPM1 promoter luciferase signal. activation, % at 12.5 µM. 300,000 tested, 0.75% active. SK-MEL-5 TRPM1-promoter luciferase, 24 h; % of positive control, neutral wells = 0. AID 588334;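 active = mean activation of at least 80% with every replicate also reaching 80%; inconclusive = mean reaches 80% but some replicate falls short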;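 also: 0% = neutral control wells and 100% = parthenolide positive control wells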
esBAF inh: inhibitors of esBAF chromatin remodeling in mouse ES cells. 350,000 tested, 2% active. Bmi1-luciferase knock-in reporter, 24 h; 100% = twice the neutral-well signal. reporter increase, % at 12.5 µM. AID 602393; in the data active = activation above about 40%; inconclusive = no clear call, values can overlap the other calls;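 also: 0% = median of the plate's neutral control wells and 100% = double that signal; a rise in the Bmi1 reporter signal indicates esBAF inhibition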
FGF22 binding: binders of recombinant human FGF22 by thermal shift; Q9HCT0; AID 651658; 340,000 tested, 1.5% active; SYPRO orange fluorescence; percent of sucrose octasulfate shift, DMSO zero; activity (Tm shift, normalised), % at 9.99 µM;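 active = mean Tm shift, scaled 0 neutral to 100 positive control, at about 1.3% or above, every replicate too, limit read from the data; inconclusive = no clear call, values can overlap the other calls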
Target sequence (Q9HCT0 whole entry, looked up): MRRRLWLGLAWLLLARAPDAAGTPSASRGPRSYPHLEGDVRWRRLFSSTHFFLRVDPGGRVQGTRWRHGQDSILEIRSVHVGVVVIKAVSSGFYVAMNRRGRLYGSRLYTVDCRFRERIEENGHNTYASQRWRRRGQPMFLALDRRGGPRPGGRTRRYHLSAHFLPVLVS
An asterisk follows results filed as active; ? = inconclusive; . = no result given.

SMILES | SMARCA2 activ | AF4-AF9 inh | Wnt act | MITF TRPM1 HTS | esBAF inh | FGF22 binding
O=C(C[C@H]1CC[C@H](NC(=O)C2CC2)[C@@H](CO)O1)NCC1CC1 | . | -0.7 | . | . | 0.3 | 0.6
O=C(c1ccc2ccccc2c1O)N1CCCCC1 | 2.6 | 9.6 | -4.0 | . | 56.2* | -1.2
COC(=O)c1ccc(CO/N=C/c2ccc(OC)cc2)o1 | -4.3 | -6.1 | 5.9 | 9.8 | . | 43.8*
CN(CC(=O)Nc1cccc(F)c1)C(=O)c1cn(-c2ccccc2)nc1-c1cccs1 | -2.4 | -1.5 | 5.3 | 2.2 | . | 0.5
CCOC(=O)C1(Cc2cccc(OC)c2)CCCN(C(=O)c2ccccc2C)C1 (stereo not drawn) | 2.5 | -5.9 | 35.4* | 72.4 | . | 0.0
Cc1ccc(O)c(NC(=O)c2noc3c2CCc2ccccc2-3)c1 | 4.3 | -0.3 | 3.4 | 54.5 | 35.4 | 43.0*
COC(=O)Cc1csc(NC(=O)CSc2nnc3ccccn23)n1 | 0.9 | -0.8 | 3.8 | 6.4 | . | 44.1*
COc1ccccc1C(=O)Nc1nc2cc3c(cc2s1)OCCO3 | . | . | . | 12.3 | 35.1 | .
O=C(/C=C/c1ccccc1)Oc1cccc(C(=S)N2CCOCC2)c1 | -1.9 | 14.4 | -1.7 | -9.7 | -7.1 | -0.1
O=C(Nc1cccc(O)c1)c1cc(-c2ccccc2Cl)on1 | -1.9 | -5.4 | 1.9 | . | -7.9 | -0.1
COc1cccc(NC(=O)COC(=O)C2CCN(S(=O)(=O)c3cccs3)CC2)c1 | -1.4 | -9.7 | 5.6 | 2.8 | -2.5 | 43.4*
COc1ccc(C2/C=C\CN(C(=O)c3ccccc3)[C@H](Cc3ccccc3)C(=O)N2Cc2ccc(F)cc2)cc1 (stereo partly drawn) | -0.9 | 0.4 | -4.9 | -2.8 | -1.5 | 43.5*
COC(=O)c1ccc(Sc2nnnn2-c2ccccc2)c([N+](=O)[O-])c1 | -3.1 | . | -16.3 | -51.9 | 45.9* | .
CCOc1ccccc1C1NC(=O)c2ccccc2N1 (stereo not drawn) | -3.8 | -8.9 | -3.6 | . | . | 44.5*
CCC(=O)Nc1ccc(C(=O)CN2C(=O)NC3(CCOc4ccccc43)C2=O)cc1 (stereo not drawn) | 3.6 | 4.3 | 0.0 | . | -3.3 | -0.3
COc1cccc(NC(=O)N(C)C[C@@H]2Oc3cc(C#Cc4ccccc4)ccc3S(=O)(=O)N([C@@H](C)CO)C[C@@H]2C)c1 | . | . | . | . | 12.1 | 1.4*
C[C@H]1CN([C@@H](C)CO)S(=O)(=O)c2ccc(/C=C/c3ccccc3)cc2O[C@H]1CN(C)CC1CC1 | . | 28.5* | . | . | -8.5 | 0.0
N#C[C@H]1[C@@H](c2ccccc2C2=CCCCC2)[C@@H](CO)N1C(=O)c1ccccn1 | . | -9.4 | . | . | . | 0.1
Cc1ccc(O)c(-c2cc3ccccc3[nH]2)c1 | 0.0 | . | 36.7* | 20.0 | 29.8 | .
Cc1ccc(C(=O)Nc2nc3ccccc3[nH]2)cc1 | -4.5 | 3.0 | -4.6 | -72.4 | -76.6 | 0.0
O=C(Nc1ccccc1)OCCOc1cccc(Br)c1 | 0.7 | -2.1 | 15.8 | . | 11.4 | 0.1
COc1ccccc1C#Cc1ccc2c(c1)O[C@H](CN(C)C(C)=O)[C@@H](C)CN([C@H](C)CO)S2(=O)=O | . | -1.2 | . | . | -1.0 | -0.1
O=C(CSc1cccs1)Nc1ccc2ccccc2c1 | 6.1 | . | . | . | 59.5* | .
Cc1cccc(OCCCn2c(=O)oc3ccccc32)c1 | -3.0 | -1.0 | 15.2 | 70.4 | 48.3* | 0.0
O=C(NN=C(Cc1ccccc1)Cc1ccccc1)c1ccccc1F | 0.6 | -1.6 | 5.8 | 7.4 | . | -0.1
SMILES | SMARCA2 activ | AF4-AF9 inh | Wnt act | MITF TRPM1 HTS | esBAF inh | FGF22 binding
Cc1noc(C)c1COC(=O)c1ccc(-c2nc3ccccc3s2)s1 | 1.1 | . | . | 62.4 | 65.3* | .
CC(C)(C)c1ccc(-c2noc(-c3ccno3)n2)cc1 | 2.7 | . | -3.0 | 117.9* | 26.2 | 0.2
Cc1ccc2nc(-c3ccccc3)c(Cc3cccc(Cl)c3)n2c1 | 2.3 | 0.7 | 40.8* | . | ? | 0.0
C[C@@H]1CN([C@H](C)CO)C(=O)c2cc(-c3cccnc3)cnc2O[C@@H]1CN(C)C(=O)NC1CCCC1 | . | -14.6 | . | . | -10.2 | -0.1
Cc1ccc(N2CCN(C(=O)c3cn(CC4CCCCC4)nn3)C(C)C2)cc1 (stereo not drawn) | 4.0 | 2.8 | 39.6* | 69.6 | . | -0.2
CN1c2ccc(C3=CCCCC3)cc2[C@H]2[C@H](CCN2C(=O)C2CCCCC2)[C@H]1CO | . | 26.5* | . | . | . | .
OCCNCCSc1ccc(Cl)cc1 | 0.2 | -0.8 | -5.7 | -3.1 | . | 42.9*
COc1ccc(-c2csc(Nc3ccccn3)n2)cc1OC | 3.9 | 3.3 | 17.4 | . | 73.5* | 0.4
Cc1ccc(NC(=O)c2nnn(CC(=O)Nc3ccc4c(c3)OCO4)c2N)cc1C | -0.7 | 1.3 | 2.1 | 5.9 | 18.5 | -0.2
O=C(NC1CCCCC1)c1ccc([N+](=O)[O-])o1 | . | . | . | -43.2 | 18.1 | .
CN(C)S(=O)(=O)c1cccc(C(=O)Nc2ccccc2)c1 | 5.2 | -0.3 | -2.8 | 12.2 | . | 43.2*
COc1ccc2nc(NC(=O)c3ccccc3[N+](=O)[O-])sc2c1 | -0.2 | 1.3 | 7.8 | 16.4 | 49.7* | 0.3
C[C@@H]1CN([C@@H](C)CO)C(=O)c2ccccc2-c2ccccc2CO[C@@H]1CN(C)C(=O)C1CC1 | . | -2.0 | . | . | -5.3 | -0.1
CN1CCN(C(=O)C[C@H]2C[C@H]3c4cc(NC(=O)Nc5ccccc5F)ccc4O[C@H]3[C@@H](CO)O2)CC1 | . | . | . | . | 4.7 | 0.0
CC(On1nnc2ccccc21)C(=O)N1CCN(Cc2ccccc2)CC1 (stereo not drawn) | -0.1 | -6.2 | 0.0 | 2.9 | 5.8 | 43.5*
O=C(NCc1ccccn1)c1ccc2ccccc2n1 | 3.0 | 3.7 | 9.3 | 12.5 | 6.3 | 0.0
COC(=O)C[C@H]1CC[C@@H]2[C@H](COc3ccc(NC(=O)c4ccccc4)cc3C(=O)N2C)O1 | . | -1.5 | . | . | -2.8 | 0.0
CCCn1c(C)cc(C(=O)COc2ccc(-c3nnco3)cc2)c1C | -3.8 | 6.8 | 1.5 | -0.7 | . | 43.2*
COC(=O)Nc1ccc(S(=O)(=O)Nc2ccc(C(=O)O)cc2)cc1 | 2.1 | -2.3 | -1.7 | 10.7 | . | 43.2*
C[C@H]1CN([C@@H](C)CO)C(=O)c2cc(NC(=O)C3CC3)ccc2O[C@H]1CN(C)S(C)(=O)=O | . | -2.3 | . | . | 5.4 | -0.3
COc1ccc(-c2n[nH]c(C)c2-c2cc(OC)ccc2O)cc1 | -0.6 | . | -5.7 | 4.4 | -3.0 | .
O=C(CSc1nnc(C2CC2)n1C1CC1)c1ccc(Br)s1 | 2.4 | -6.0 | 32.6* | 71.2 | 56.4* | 0.1
CCc1nnc(NC(=O)c2ccncc2)s1 | -2.4 | . | . | -3.6 | 2.7 | .
COc1ccc(S(=O)(=O)N(C)C[C@@H]2Oc3c(NC(=O)c4cc(C)nn4C)cccc3C(=O)N([C@H](C)CO)C[C@@H]2C)cc1 | . | -16.3 | . | . | -0.7 | 0.7
CC(=NNc1nc2ccccc2s1)c1ncccn1 | 2.5 | 0.9 | 75.4* | -33.1 | . | -0.1
N/C(=N\OC(=O)c1ccccc1Br)c1ccc([N+](=O)[O-])cc1 | 6.0 | 0.8 | 7.1 | . | 49.5* | -0.1
Cc1nc(Cc2ccccc2)sc1CC#N | 0.6 | -2.7 | 51.3* | -2.2 | 2.1 | 0.0
C/C=C/c1ccc([C@@H]2[C@H](C#N)N(c3nc(CC)cs3)[C@H]2CO)cc1 | . | 1.9 | . | . | 4.2 | -0.2
